Screening results: PubChem, National Center for Advancing Translational Sciences (NCATS)
nsP2pro inh – CHIKV nsP2 protease inhibition, primary qHTS; Q8JUX6; FRET peptide cleavage, nsP2pro, fluorescence 1 h; Potency, µM (doses to about 24.9 µM), for inactives: top-dose activity change, negative = inhibition, most hits filed as inhibitors; 31,000 tested, 1.1% active; AID 1964107; note: nearly all actives have a fitted effect of over 60% in size
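Purified recombinant nsP2pro (150 nM final) in 10 mM Tris-HCl pH 8.0 with 0.01% Tween 20 was preincubated 15 min at room temperature with compound (7 concentrations, up to 25 uM). FRET peptide 2 substrate (2.5 uM final) was then added; fluorescence was read after 1 h.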
nsP2 cell sec – inhibits CHIKV nsP2 protease in cells | shares compounds with nsP2pro inh | cell-based CHIKV nsP2 protease reporter assay | Potency, µM (doses to about 51.1 µM), for inactives: at the highest dose activity change, negative = inhibition, hits mostly inhibitors | 450 tested, 10% active; note: nearly all actives have a fitted effect of over 70% in size
CHIKV NSP2 FL – full-length CHIKV NSP2 protease inhibition, selectivity | Potency, µM (doses to about 50.7 µM), without a hit: at the top dose activity change, negative = inhibition, usual class: inhibitors | 410 tested, 39% active | shares compounds with nsP2pro inh | Full-length CHIKV NSP2 protease enzymatic counterscreen; note: nearly all actives have a fitted effect of over 65% in size
Furin counter – inhibits human furin in a CHIKV nsP2 protease selectivity counterscreen; shares compounds with nsP2pro inh; Recombinant human furin enzymatic counterscreen, fluorogenic substrate; Potency, µM (top dose mostly 50.6 µM), inactives show at the top dose activity change, negative = inhibition, usual class: inhibitors; 410 tested, 6% active; AID 1964102
nsP2 NS23 pep – selectivity test for CHIKV nsP2 protease inhibitors: endogenous NS2/3 peptide. shares compounds with nsP2pro inh. Purified CHIKV nsP2 protease, endogenous NS2/3 peptide cleavage. Potency, µM (highest dose often 51 µM), inactives show at the highest dose activity change, negative = inhibition, usual class: inhibitors. 410 tested, 34% active; note: nearly all actives have a fitted effect of over 55% in size
Papain counter – selectivity counter-screen for CHIKV nsP2 protease inhibitors: papain; shares compounds with nsP2pro inh; purified papain protease activity, enzymatic inhibition; Potency, µM (top dose mostly 51 µM), without a hit: at the top dose activity change, negative = inhibition, most hits filed as inhibitors; 410 tested, 5% active; AID 1964104
nsP2pro conf qHTS – confirmation of CHIKV nsP2 protease inhibitors; shares compounds with nsP2pro inh; CHIKV nsP2 protease enzymatic activity, qHTS; Potency, µM (top dose mostly 25.5 µM), for inactives: at the top dose activity change, negative = inhibition, actives largely listed as inhibitors; 410 tested, 43% active; AID 1964105; note: nearly all actives have a fitted effect of over 75% in size
HCV NS3 counter – inhibits HCV NS3/4A protease in an nsP2pro selectivity counterscreen. HCV NS3/4A protease biochemical counterscreen. 410 tested, 20% active. shares compounds with nsP2pro inh. AID 1964106. Potency, µM (titrated, usually from 50.9 µM), hits mostly inhibitors; note: nearly all actives have a fitted effect of over 55% in size
Starred values were filed as active, the others as inactive; ! = not active in a repeat; [ ] = dose if it differs, or a comment. Only a selection was taken, and hits are over-represented in it overall. Calls come from the whole dose curve. % is set by controls: 0 for no effect and ±100 for the full control effect; potency is the fitted concentration of half-maximal effect.

COc1ccc(NC(=O)c2cnn3c(C)cc(C)nc23)cc1F was read as nsP2pro inh 3%.
CCN1CCN(Cc2ccc(Nc3ncc(F)c(-c4cc(F)c5nc(C)n(C(C)C)c5c4)n3)nc2)CC1 was read as nsP2pro inh 162%.
`O=C(O[C@@H]1Cc2c(O)cc(O)cc2O[C@@H]1c1cc(O)c(O)c(O)c1)c1cc(O)c(O)c(O)c1` gave nsP2pro inh 4.4µM*!, nsP2 cell sec -27%, CHIKV NSP2 FL inconclusive, Furin counter inconclusive, nsP2 NS23 pep 5.8µM*, Papain counter inconclusive, nsP2pro conf qHTS 4.5µM* and HCV NS3 counter inconclusive.
`Fc1cc(Nc2nc(-c3ccncc3)nc3ccccc23)ccc1-c1cccc(OC(F)F)c1` gave nsP2pro inh -3%.
Screening O=C(O/N=C1\c2ccccc2-c2nc3ccccc3nc21)c1ccco1 returned nsP2pro inh inconclusive, nsP2 cell sec 1%, CHIKV NSP2 FL 3.7µM*, Furin counter -10%, nsP2 NS23 pep inconclusive, Papain counter 2.6µM*, nsP2pro conf qHTS 3.2µM* and HCV NS3 counter inactive.
For CC1CCCN(c2ncnc3c2CN(c2ccc(Cl)cc2)C(=O)CN3C)C1 (centres undefined) the results were nsP2pro inh inactive.
For Cc1cccc(N2CCN(C(c3ccccc3)c3nnc(-c4ccccc4F)o3)CC2)c1C (centres undefined) the results were nsP2pro inh -3%.
For O=[S+]([O-])(Nc1ccc(-c2ccccc2)cc1)c1ccc(NCc2ccc(Cl)cc2O)cc1 the results were nsP2pro inh -11%.
Screening CC(=O)Nc1ccccc1NC(=O)c1cnn2c(C)cc(C)nc12 returned nsP2pro inh 1%.
`Cc1ccccc1C(=O)Nc1ccc2c(c1)CCCN2C(=O)c1cccs1` gave nsP2pro inh 41%.
`CCOc1ccccc1NC(=O)Cn1c(=O)n(Cc2ccco2)c(=O)c2cccnc21` gave nsP2pro inh -8%.
FC(F)(F)c1cc(-c2ccc(CNc3nc(-c4ccncc4)nc4ccccc34)cc2)ccn1 was read as nsP2pro inh -2%.
Screening CCCNC(=O)N(C1CCOCC1)C1CCN(C(=O)Cc2cccnc2)CC1 returned nsP2pro inh 4%.
`CC(C)=CCCC1(C)C=Cc2c(c(C)cc3c2[nH]c2ccccc23)O1` (centres undefined) gave nsP2pro inh 0%.
For O=C(Nc1cccc(NC(=O)c2ccc(Br)o2)c1)c1ccccc1 the results were nsP2pro inh -11%.
For C=C(C)[C@@H]1CC[C@](C)(O)[C@@H](OC(=O)c2ccccc2)C1 the results were nsP2pro inh 2%.
`Cc1ccnc(NC(=S)N2CCN(c3cc(C(F)(F)F)cc(C(F)(F)F)c3)CC2)c1` gave nsP2pro inh -20%.
For O=S(=O)(Nc1cccc2ccccc12)c1ccc(NCc2cccc(Cl)c2O)cc1 the results were nsP2pro inh -26%.
